# Assay results taken from PubChem BioAssay (NCI).
# This is part of a sample that, as a whole, favours compounds with a hit. Of some 83,000 tested, about 20% had one in any assay.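 Single-concentration screen, 48 h exposure, 96-well plates. Endpoint: percent growth. Below 10 = active.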 Unmarked numbers belong to inactive results. Active and inactive are the calls of the source.
# Tested on: MDA-MB-468 breast
# Assay: NCI-60 one-dose screen, 48 h (100 = growth as untreated, 0 = no growth, -100 = all killed)
# Conditions: 10 µM unless noted
row,Structure (SMILES),growth
1,COc1cc(C2=NN(C=O)C(c3cccc(Nc4ccnc5cc(C(F)(F)F)ccc45)c3)C2)cc(OC)c1OC (stereo not given),42.8%
2,Cc1cccc(/C=C/C(=O)Nc2ncc(Cc3cccc(C)c3)s2)c1,-15.3% (active)
3,CSc1nc(NCCN2CCOCC2)c(C#N)c(-c2cccc([N+](=O)[O-])c2)n1,113%
4,CC1(C)CC[C@]23CC[C@]4(C)[C@H](CC[C@@H]5[C@@]6(C)CC[C@H](N)C(C)(C)[C@@H]6CC[C@]54C)[C@H]2[C@H]1OC3,0.703% (active)
5,COc1ccc(C(=O)Cn2c(C(=O)c3ccccc3)nc3ccccc32)cc1,2.35% (active)
6,COc1ccc(C(=O)C(CN(C)C)CN(C)C)cc1,-66.4% (active)
7,CCCCCC(=O)OCC(=O)O[C@@H]1C[C@]2(C(C)C)O[C@@]1(C)[C@@H]1CC[C@@H](C)[C@H]1[C@@H]2OC(=O)/C=C/c1ccccc1,70%
8,COc1ccc(C(=O)/C=C/c2cc(-c3cc(OC)c(OC)c(OC)c3)n[nH]2)cc1OC,-94.6% (active)
9,c1nc(N2CCOCC2)c2[nH]ccc2n1,108%
10,COc1cc(NCC(=O)Nc2cc(Nc3ccc(C)cc3)ncn2)c(Cl)c(OC)c1Cl,105%
11,O=C1C=Cc2ccccc2/C1=C/c1nc(-c2ccccc2)oc1O,88.6%
12,CS(=O)CC1=NC(=N)N=C1CS(C)=O (stereo not given),88.5%
13,COc1ccc2[nH]cc(-c3nc(-c4cn(C)c5ccncc45)cs3)c2c1,102%
14,N#Cc1cccc(/C(N)=N/C(N)=N/c2nc3ccccc3s2)c1,18.7%
15,O=C(OCc1ccc2c(Cl)cc(Cl)c(O)c2n1)N1CCN(C(=O)c2cc3cc(F)ccc3[nH]2)CC1,-5.15% (active)
16,CC1(C)C(=O)/C(=C\c2ccco2)C[C@]2(C)[C@H]3CC[C@@H]4[C@@H](C(=O)/C=C/c5ccco5)CC[C@@]4(C)[C@]3(C)CC[C@@H]12,-1.49% (active)
17,Cc1ccc(Cn2c(N3CCC(C(=O)NCc4cccs4)CC3)nc3ccccc32)cc1,95.3%
18,Nc1ccccc1NC(=O)c1ccc(CN2CCC/C(=C\c3cccc(Cl)c3)C2=O)cc1,-10.1% (active)
19,O=[N+]([O-])c1cccc(N=Nc2ccc(O)cc2O)c1,69.6%
20,CCOC(=O)c1nc(Nc2ccc(NC(=O)Nc3ccc(F)cc3)cc2)c2ccccc2n1,80.3%

row,Structure (SMILES),growth
1,C=C(CNCCc1ccc(O)cc1)[C@@H]1CC[C@]2(COC3CCCCO3)CC[C@]3(C)[C@H](CC[C@@H]4[C@@]5(C)CCC(NCCO)C(C)(C)[C@@H]5CC[C@]43C)[C@@H]12 (stereo not given in full),-80.1% (active)
2,C[C@@H](CO)[C@@H]1CC[C@]2(C(=O)N3CCN(C)CC3)CC[C@]3(C)[C@H](CC[C@@H]4[C@@]5(C)CC[C@H](O)C(C)(C)[C@@H]5CC[C@]43C)[C@@H]12,61%
3,CCCC(=O)Oc1ccc(CC)cc1,117%
4,CCOCCc1c(O)nc(SC)[nH]c1=O,82.5%
5,CC[C@@]1(OC(=O)CN(C)C)C(=O)OCc2c1cc1n(c2=O)Cc2cc3c(N)cccc3nc2-1,-66.4% (active)
6,c1cc(C2CCCCC2)ccc1-c1cnc2nonc2n1,2.69% (active)
7,CCN(CC)N=Nc1nn(C(=O)Nc2ccc(Cc3ccccc3)cc2)c2ccc(Cl)cc12,101%
8,COc1ccc(C(=O)/C=C/c2ccc(Oc3nc(NCCO)nc(N4CCOCC4)n3)c(OC)c2)cc1,63.4%
9,CCCc1c(OC(=O)c2ccccc2)nc2[nH]c(=O)sc2c1C,84.4%
10,CN(C)CCCNc1nn2c(=O)c3ccccc3nc2c2ccccc12,53.4%
11,O=[N+]([O-])c1ccc2[nH]cc(-c3c4ccccc4cc4[nH]c5ccc([N+](=O)[O-])cc5c34)c2c1,23.9%
12,O=C(Cn1c2ccccc2c2ccncc21)N/N=C/c1c[nH]c2ccccc12,43.4%
13,O=C1CC(c2ccccc2)Cc2nc3ccc(Br)cc3cc21 (stereo not given),0.354% (active)
14,CCOC(=O)CCCS(C)(=O)=O,126%
15,COc1cc(C(=O)/C=C/c2ccc3nc(-c4cc(F)cc(F)c4)sc3c2)cc(OC)c1OC,120%
16,Cc1ccc(-c2cc3nc(C(Cl)Cl)nc(-c4cccs4)n3n2)cc1,39.5%
17,CCCc1c(C)nc2scc(-c3ccc(Cl)cc3)n2c1=O,97.9%
18,FC(F)(F)c1ccc2c(c1)Sc1ccccc1N2,102%
19,COc1ccccc1/C=C/C=N/NC1=NC2C(S1)N(C)C(=O)N2C (stereo not given),-5.34% (active)
20,COc1ccc(S(=O)(=O)NC2c3ccccc3CC2O)cc1OC (stereo not given),111%
